Measured values as given in PubChem BioAssay AID1159580 (chemical genetic matrix, 2015).
Among all 5,500 compounds or so, about 2,000 (36%) were called active. Roughly 18% stayed inconclusive and do not appear here. No stated cut-off is given here; in the data, active means normalized growth mostly below about 0.91 (no sharp cut-off); inconclusive means no clear call, values can overlap the other calls; inactive means mostly above about 0.92. This is one part of the list.

Test: chemical genetic growth profiling, strain panel (AID 1159580);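 further: tested at 20 µM; growth read once vehicle control cultures reached saturation at 30 °C; 1 = growth at the plate median or of vehicle wells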
Conditions: growth OD
[1] = S. cerevisiae deletion strains, locus YHR030C, strain SLT2, stronger effect = lower value
[2] = S. cerevisiae deletion strains, locus YHR079C, strain IRE1, stronger effect = lower value
[3] = S. cerevisiae deletion strains, locus YJL095W, strain BCK1, stronger effect = lower value
[4] = S. cerevisiae deletion strains, locus YJR066W, strain TOR1, stronger effect = lower value
[5] = S. cerevisiae deletion strains, locus YLR113W, strain HOG1, stronger effect = lower value
[6] = S. cerevisiae deletion strains, locus YNL183C, strain NPR1, stronger effect = lower value
[7] = S. cerevisiae deletion strains, locus YOR231W, strain MKK1, stronger effect = lower value
[8] = S. cerevisiae deletion strains, locus YPL256C, strain CLN2, stronger effect = lower value
[9] = S. cerevisiae deletion strains, locus YAL013W, strain DEP1, stronger effect = lower value
[10] = S. cerevisiae deletion strains, locus YDR150W, strain NUM1, stronger effect = lower value
[11] = S. cerevisiae deletion strains, locus YGR078C, strain PAC10, stronger effect = lower value
[12] = S. cerevisiae deletion strains, locus YJR075W, strain HOC1, stronger effect = lower value
[13] = S. cerevisiae deletion strains, locus YMR263W, strain SAP30, stronger effect = lower value
[14] = S. cerevisiae deletion strains, locus YMR307W, strain GAS1, stronger effect = lower value
[15] = S. cerevisiae deletion strains, locus YPL055C, strain LGE1, stronger effect = lower value

Measured: normalized growth

Clc1ccc2c(c1)CCc1cccnc1C2=C1CCNCC1
inactive: [1] 0.968 | [2] 0.986 | [3] 1.04 | [4] 0.932 | [5] 1.03 | [6] 0.965 | [7] 0.992 | [8] 0.972

O=C1CCCCC/C=C/CCCCCCCCO1
inactive: [9] 0.986 | S. cerevisiae deletion strains, locus YBR021W, strain FUR4, stronger effect = lower value 1.01 | S. cerevisiae deletion strains, locus YBR229C, strain ROT2, stronger effect = lower value 1 | S. cerevisiae deletion strains, locus YCL029C, strain bik1, stronger effect = lower value 1 | S. cerevisiae deletion strains, locus YDL035C, strain GPR1, stronger effect = lower value 0.988 | S. cerevisiae deletion strains, locus YDL074C, strain BRE1, stronger effect = lower value 0.949 | S. cerevisiae deletion strains, locus YDL101C, strain DUN1, stronger effect = lower value 0.994 | S. cerevisiae deletion strains, locus YDL134C, strain PPH21, stronger effect = lower value 0.999 | S. cerevisiae deletion strains, locus YDL185W, strain tfp1, stronger effect = lower value 0.999 | S. cerevisiae deletion strains, locus YDL192W, strain arf1, stronger effect = lower value 0.997 | S. cerevisiae deletion strains, locus YDR101C, strain arx1, stronger effect = lower value 0.979 | [10] 1.01 | S. cerevisiae deletion strains, locus YDR162C, strain NBP2, stronger effect = lower value 1 | S. cerevisiae deletion strains, locus YDR318W, strain mcm21, stronger effect = lower value 0.985 | S. cerevisiae deletion strains, locus YDR388W, stronger effect = lower value 0.99 | S. cerevisiae deletion strains, locus YDR502C, strain sam2, stronger effect = lower value 0.969 | S. cerevisiae deletion strains, locus YEL061C, strain CIN8, stronger effect = lower value 0.999 | S. cerevisiae deletion strains, locus YER110C, stronger effect = lower value 0.992 | S. cerevisiae deletion strains, locus YER155C, strain BEM2, stronger effect = lower value 1 | S. cerevisiae deletion strains, locus YER167W, strain BCK2, stronger effect = lower value 0.974 | S. cerevisiae deletion strains, locus YGL078C, strain dbp3, stronger effect = lower value 1 | S. cerevisiae deletion strains, locus YGL086W, strain mad1, stronger effect = lower value 0.988 | S. cerevisiae deletion strains, locus YGL248W, strain PDE1, stronger effect = lower value 1 | [11] 0.946 | S. cerevisiae deletion strains, locus YGR135W, strain pre9, stronger effect = lower value 0.956 | S. cerevisiae deletion strains, locus YGR229C, strain SMI1, stronger effect = lower value 0.893 | S. cerevisiae deletion strains, locus YGR252W, strain gcn5, stronger effect = lower value 0.999 | [1] 0.999 | S. cerevisiae deletion strains, locus YHR079C, strain IRE1 (second series), stronger effect = lower value 0.995 | S. cerevisiae deletion strains, locus YHR094C, strain hxt1, stronger effect = lower value 0.997 | S. cerevisiae deletion strains, locus YHR129C, strain ARP1, stronger effect = lower value 0.988 | S. cerevisiae deletion strains, locus YHR200W, strain rpn10, stronger effect = lower value 1 | S. cerevisiae deletion strains, locus YIL066C, strain RNR3, stronger effect = lower value 0.985 | S. cerevisiae deletion strains, locus YIL073C, strain SPO22, stronger effect = lower value 1.01 | S. cerevisiae deletion strains, locus YIL125W, strain kgd1, stronger effect = lower value 0.985 | S. cerevisiae deletion strains, locus YIR030C, strain dcg1, stronger effect = lower value 1 | [3] 0.924 | S. cerevisiae deletion strains, locus YJL134W, strain LCB3, stronger effect = lower value 1 | S. cerevisiae deletion strains, locus YJL168C, strain set2, stronger effect = lower value 0.988 | S. cerevisiae deletion strains, locus YJL187C, strain SWE1 (second series), stronger effect = lower value 1 | S. cerevisiae deletion strains, locus YJR043C, strain POL32, stronger effect = lower value 0.953 | [12] 0.944 | S. cerevisiae deletion strains, locus YKL009W, strain mrt4, stronger effect = lower value 1.01 | S. cerevisiae deletion strains, locus YKL068W, stronger effect = lower value 1 | S. cerevisiae deletion strains, locus YKL085W, strain MDH1 (second series), stronger effect = lower value 1.01 | S. cerevisiae deletion strains, locus YKL085W, strain MDH1, stronger effect = lower value 1.01 | S. cerevisiae deletion strains, locus YKL190W, strain CNB1, stronger effect = lower value 1 | S. cerevisiae deletion strains, locus YKR001C, strain vps1, stronger effect = lower value 0.948 | S. cerevisiae deletion strains, locus YLR039C, strain RIC1, stronger effect = lower value 0.869 | S. cerevisiae deletion strains, locus YLR058C, strain SHM2, stronger effect = lower value 1 | S. cerevisiae deletion strains, locus YLR102C, strain apc9, stronger effect = lower value 0.997 | S. cerevisiae deletion strains, locus YLR262C, strain YPT6, stronger effect = lower value 0.859 | S. cerevisiae deletion strains, locus YLR268W, strain sec22, stronger effect = lower value 0.975 | S. cerevisiae deletion strains, locus YLR330W, strain CHS5, stronger effect = lower value 1.01 | S. cerevisiae deletion strains, locus YLR342W, strain FKS1 (second series), stronger effect = lower value 0.968 | S. cerevisiae deletion strains, locus YLR371W, strain rom2, stronger effect = lower value 0.999 | S. cerevisiae deletion strains, locus YLR418C, strain cdc73, stronger effect = lower value 0.848 | S. cerevisiae deletion strains, locus YML016C, strain PPZ1, stronger effect = lower value 1.01 | S. cerevisiae deletion strains, locus YML032C, strain rad52, stronger effect = lower value 0.983 | S. cerevisiae deletion strains, locus YML124C, strain tub3, stronger effect = lower value 0.995 | S. cerevisiae deletion strains, locus YMR078C, strain ctf18, stronger effect = lower value 0.99 | S. cerevisiae deletion strains, locus YMR223W, strain ubp8, stronger effect = lower value 0.973 | [13] 0.97 | [14] 0.898 | S. cerevisiae deletion strains, locus YNL067W, strain RPL9B, stronger effect = lower value 1.01 | S. cerevisiae deletion strains, locus YNL128W, strain TEP1, stronger effect = lower value 0.978 | S. cerevisiae deletion strains, locus YNL153C, strain GIM3, stronger effect = lower value 0.972 | S. cerevisiae deletion strains, locus YNL233W, strain BNI4, stronger effect = lower value 0.943 | S. cerevisiae deletion strains, locus YNL250W, strain rad50, stronger effect = lower value 0.99 | S. cerevisiae deletion strains, locus YNL271C, strain bni1, stronger effect = lower value 0.991 | S. cerevisiae deletion strains, locus YNL298W, strain CLA4, stronger effect = lower value 0.993 | S. cerevisiae deletion strains, locus YNL307C, strain MCK1, stronger effect = lower value 0.958 | S. cerevisiae deletion strains, locus YNL322C, strain KRE1, stronger effect = lower value 1 | S. cerevisiae deletion strains, locus YNR052C, strain pop2, stronger effect = lower value 1.01 | S. cerevisiae deletion strains, locus YOL006C, strain TOP1, stronger effect = lower value 0.936 | S. cerevisiae deletion strains, locus YOL012C, strain htz1 0.561 | S. cerevisiae deletion strains, locus YOL147C, strain pex11, stronger effect = lower value 1.01 | S. cerevisiae deletion strains, locus YOR061W, strain CKA2, stronger effect = lower value 1.01 | S. cerevisiae deletion strains, locus YOR069W, strain VPS5, stronger effect = lower value 1 | S. cerevisiae deletion strains, locus YOR136W, strain idh2, stronger effect = lower value 0.992 | S. cerevisiae deletion strains, locus YOR144C, strain elg1, stronger effect = lower value 1 | S. cerevisiae deletion strains, locus YOR184W, strain ser1, stronger effect = lower value 0.955 | S. cerevisiae deletion strains, locus YOR316C, strain cot1, stronger effect = lower value 0.999 | [15] 0.996 | S. cerevisiae deletion strains, locus YPL241C, strain CIN2, stronger effect = lower value 1.01 | S. cerevisiae deletion strains, locus YPR119W, strain clb2, stronger effect = lower value 0.994 | S. cerevisiae deletion strains, locus YPR141C, strain kar3, stronger effect = lower value 0.991 | S. cerevisiae deletion strains, locus YPR163C, strain tif3, stronger effect = lower value 1.01 | S. cerevisiae deletion strains, locus YPR167C, strain met16, stronger effect = lower value 1 | S. cerevisiae deletion strains, strain wtn01, stronger effect = lower value 0.96 | S. cerevisiae strains, strain wild type, stronger effect = lower value 0.97

COC(=O)[C@@H]1C[C@H](OC(C)=O)C(=O)[C@H]2[C@@]1(C)CC[C@H]1C(=O)O[C@H](c3ccoc3)C[C@]21C
inactive: [1] 1 | [2] 0.994 | [3] 1 | [4] 0.936 | [5] 1.03 | [6] 0.957 | [7] 0.985 | [8] 1.01

NC(N)=NCCSSCCN=C(N)N
inactive: [9] 0.949 | S. cerevisiae deletion strains, locus YAL040C, strain CLN3, stronger effect = lower value 0.948 | S. cerevisiae deletion strains, locus YCL061C, strain MRC1 (second series), stronger effect = lower value 0.979 | [10] 0.988 | S. cerevisiae deletion strains, locus YDR363W, strain ESC2, stronger effect = lower value 0.941 | S. cerevisiae deletion strains, locus YER002W, strain NOP16, stronger effect = lower value 0.992 | [11] 0.973 | [12] 0.967 | [13] 0.981 | [14] 0.977 | S. cerevisiae deletion strains, locus YNL175C, strain NOP13, stronger effect = lower value 0.981 | S. cerevisiae deletion strains, locus YNL197C, strain WHI3, stronger effect = lower value 0.972 | S. cerevisiae deletion strains, locus YNL224C, strain SQS1, stronger effect = lower value 1.01 | S. cerevisiae deletion strains, locus YOR083W, strain WHI5 (second series), stronger effect = lower value 0.963 | [15] 0.983
